The structures appear in SMILES notation. Active and inactive are the calls of the source. How the source made its calls: active means hit-call score of the fitted dose curve at least 0.9, where 1 is the maximum; inactive means score below 0.9.

As usually defined, the AC50 is the concentration giving half of the maximal activity seen.

A short description of this assay: CCTE_Shafer_MEA_acute_burst_percentage_std: CCTE's Neural Acute Assay for Standard Deviation of Burst Percentage, Shafer Lab (AID 2284018).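 Further: fitted in the negative direction so actives lower burst percentage SD.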 The protocol:
CCTE_Shafer_MEA_acute assay is conducted using Axion Biosystems 48 well microelectrode array (MEA) plates and Maestro recording system. Each well of the MEA plate contains a grid of 16 microelectrodes embedded in the culture surface. Electrically active cells, such as neurons, can be cultured over the electrodes, and electrical activity in these cells can be recorded extracellularly. The spontaneous firing of neurons is captured from each electrode on a microsecond timescale providing both temporally and spatially precise data. […] The CCTE_Shafer_MEA_acute assay uses primary cultures of rat cortical neurons. As these cultures mature over time, neural networks develop functional activity and form cohesive networks in which electrical activity can be highly coordinated. Baseline 40-minute recordings are made on days post-plating 13 or 15, followed by a secondary 40-minute recording after chemical exposure.CCTE_Shafer_MEA_acute_burst_percentage_std is a component of the CCTE_Shafer_MEA_acute assay. It measures the percentage of spikes (action potential firing) in a single-electrode burst (temporally-clustered groups of spikes) as the number of spikes in bursts divided by the total number of spikes during a recording in a microelectrode array (MEA) using Axion Biosystems Maestro 768 channel amplifier with the AxIS adaptive spike detector. The standard deviation of the burst percentages across electrodes is calculated to report a well-level value. The recordings before and after chemical treatment are used to calculate a percent change in the standard deviation of the burst percentage in each well.Data from the assay component CCTE_Shafer_MEA_acute_burst_percentage_std was analyzed into 1 assay endpoint. This assay endpoint, CCTE_Shafer_MEA_acute_burst_percentage_std, was analyzed in the negative analysis fitting direction relative to DMSO as the negative control and baseline of activity. Using a type of functional reporter, gain or loss-of-signal activity can be used to understand electrical activity.
Spontaneous activity in the cortical cultures was recorded using an Axion Biosystems Maestro 768 channel amplifier and Axion Integrated Studios (AxIS) v1.8 (or later) software. The amplifier recorded from all channels simultaneously (gain = 1200 x; sampling rate = 12.5 kHz/channel): raw signals were filtered with a Butterworth band-pass filter (300-5000 Hz), which filters out slower local field potentials leaving only fast potentials, i.e., "spikes", arising from extracellular currents associated with action potentials (Pine 2006; Wheeler and Nam 2011). On-line spike detection of filtered signals was conducted with the AxIS adaptive spike detector, using a threshold of 8x the root mean squared (rms) noise on each channel. Any electrodes with rms noise levels greater than 5 uV were grounded (e.g., no data were recorded). Once grounded, an electrode was grounded for the duration of the experiment. All recordings were conducted at 37 C. Wells were deemed usable if on the day of the exposure >/= 10 electrodes were active (defined as >/= 5 spikes/min). On DIV 13 or 15, a minimum of three wells from one cortical culture preparation were treated with each compound (0.03-40 uM). Prior to recording baseline activity, each mwMEA plate was placed in the Maestro at 37 C and allowed to sit for 20 min while firing rates stabilized. Baseline activity (40 min) was recorded before the addition of each compound. An additional 40 min of spontaneous activity was recorded in the presence of each compound. Changes in network parameters relative to baseline were assessed following compound treatment.
Consider `C#CCN(C)[C@H](C)Cc1ccccc1`, for which the outcome was inactive. Regarding `COc1ccc(CO)cc1`, the call was inactive. For `Cc1ccc(OP(=O)(Oc2ccc(C)cc2)Oc2ccc(C)cc2)cc1` (tested in a mixture with another compound), the AC50 is 3.66 µM (active). Regarding `CC1(C)[C@H](C(=O)O[C@H](C#N)c2cccc(Oc3ccccc3)c2)[C@@H]1C=C(Br)Br`, the half-maximal activity concentration (AC50) is 2.72 µM (active). Consider `O=C(O)CNCP(=O)(O)O`, for which the compound was called inactive. Turning to `Oc1ccc(C2(c3ccc(O)cc3)c3ccccc3-c3ccccc32)cc1`, the AC50 is 22.8 µM (active).

Turning to `O=c1c2ccccc2c(=O)c2c1cc(Cl)c1[nH]c3c([nH]c12)c(Cl)cc1c(=O)c2ccccc2c(=O)c13`, the compound was called inactive. Turning to `CCCC[N+](CCCC)(CCCC)CCCC`, the AC50 is 23.2 µM (active). Turning to `CP(=O)(O)CCC(N)C(=O)O` (stereo not given), the outcome was inactive. Still for that read-out and setting: under `[Cd+2].[Cl-].[Cl-]` stands “inactive”; under `c1cc[n+]2c(c1)-c1cccc[n+]1CC2`, “inactive”. Consider `CC1(C)[C@H](C=C(Cl)Cl)[C@@H]1C(=O)O[C@@H](C#N)c1cccc(Oc2ccccc2)c1`, for which the compound was called inactive. The same measure, in the same setting: under `CP(=O)(O)CC[C@H](N)C(=O)O` stands “inactive”. As for `CC1(C)[C@@H](C=C(Cl)Cl)[C@@H]1C(=O)O[C@@H](C#N)c1ccc(F)c(Oc2ccccc2)c1`, the AC50 is 7.77 µM (active). As to `O=[N+]([O-])O`, the outcome was inactive.

The values are drawn from PubChem BioAssay (EPA / NIEHS).
